Laboratory results: paper PMC7862700, “An all-to-all approach to the identification of sequence-specific readers for epigenetic DNA modifications on cytosine”

Tests used:
Assay in all cases: DAPPL (digital affinity profiling via proximity ligation, sequencing); 10 mM Tris-HCl pH 7.5, 50 mM NaCl, 1 mM DTT, 4% glycerol, room temperature, 30 min; GST-TFs on glutathione beads, 16-mer random dsDNA library, 0.1% formaldehyde crosslink after washing; high values mean tight binding
FLI1 = target: T1, FLI1 (Homo sapiens, UniProt Q01543 1-452); conditions: protein: recombinant; tags: N-terminal GST; dsDNA, one strand shown
T1 sequence: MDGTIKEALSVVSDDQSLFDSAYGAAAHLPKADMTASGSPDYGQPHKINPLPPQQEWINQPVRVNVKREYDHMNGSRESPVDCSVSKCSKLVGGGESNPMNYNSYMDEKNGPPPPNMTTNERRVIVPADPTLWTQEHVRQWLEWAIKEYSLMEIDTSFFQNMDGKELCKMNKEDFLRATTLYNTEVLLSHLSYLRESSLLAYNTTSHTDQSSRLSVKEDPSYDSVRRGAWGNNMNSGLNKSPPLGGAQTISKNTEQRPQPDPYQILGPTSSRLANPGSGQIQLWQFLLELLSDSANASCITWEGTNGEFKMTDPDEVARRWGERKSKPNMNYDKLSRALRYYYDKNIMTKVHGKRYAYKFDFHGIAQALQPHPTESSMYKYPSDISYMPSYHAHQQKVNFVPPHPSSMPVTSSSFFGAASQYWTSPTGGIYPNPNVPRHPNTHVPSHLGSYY
Outline: (§1)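 GST fusions of human transcription factors were expressed in yeast and captured with glutathione beads. Once given DNA barcodes and pooled alongside a tag-only sample, they were incubated for 30 min at room temperature with 200 nmole of a random double-stranded 16-mer DNA library in Tris/NaCl/DTT/glycerol buffer, then washed, crosslinked (0.1% formaldehyde), proximity-ligated, PCR-amplified and sequenced on an Illumina NextSeq500. The binding signal of each hexamer is its read frequency for a factor divided by its frequency for the tag-only sample.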

ELK1 = target: T2, ELK1 (Homo sapiens, UniProt P19419 1-428); conditions: protein: recombinant; tags: N-terminal GST; dsDNA, one strand shown
T2 sequence: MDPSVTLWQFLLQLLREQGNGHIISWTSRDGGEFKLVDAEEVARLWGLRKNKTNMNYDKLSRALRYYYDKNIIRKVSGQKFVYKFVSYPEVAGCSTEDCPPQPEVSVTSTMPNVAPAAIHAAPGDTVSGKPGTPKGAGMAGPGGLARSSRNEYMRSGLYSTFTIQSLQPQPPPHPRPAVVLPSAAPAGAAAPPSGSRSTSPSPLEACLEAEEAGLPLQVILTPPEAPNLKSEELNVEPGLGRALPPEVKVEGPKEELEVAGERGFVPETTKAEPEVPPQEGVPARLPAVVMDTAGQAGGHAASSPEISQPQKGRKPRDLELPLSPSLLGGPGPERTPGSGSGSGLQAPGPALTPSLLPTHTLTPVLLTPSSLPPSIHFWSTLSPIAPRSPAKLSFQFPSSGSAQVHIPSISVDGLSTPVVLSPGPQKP
Outline: as §1

GABPA = target: T3, GABPA (Homo sapiens, UniProt Q06546 1-454); conditions: protein: recombinant; tags: N-terminal GST; dsDNA, one strand shown
T3 sequence: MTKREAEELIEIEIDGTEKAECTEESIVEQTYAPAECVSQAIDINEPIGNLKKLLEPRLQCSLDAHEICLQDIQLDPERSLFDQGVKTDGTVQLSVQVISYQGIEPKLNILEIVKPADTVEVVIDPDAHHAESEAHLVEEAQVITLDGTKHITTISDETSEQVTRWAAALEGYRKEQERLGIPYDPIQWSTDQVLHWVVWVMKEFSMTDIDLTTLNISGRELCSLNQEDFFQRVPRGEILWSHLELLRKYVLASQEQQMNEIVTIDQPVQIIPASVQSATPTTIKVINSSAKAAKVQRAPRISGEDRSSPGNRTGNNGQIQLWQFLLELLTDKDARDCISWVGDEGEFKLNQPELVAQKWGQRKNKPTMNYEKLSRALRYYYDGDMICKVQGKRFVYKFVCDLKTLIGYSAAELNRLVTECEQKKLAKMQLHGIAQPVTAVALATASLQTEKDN
Outline: as §1

ERG = target: T4, ERG (Homo sapiens, UniProt P11308 1-479); conditions: protein: recombinant; tags: N-terminal GST; dsDNA, one strand shown
T4 sequence: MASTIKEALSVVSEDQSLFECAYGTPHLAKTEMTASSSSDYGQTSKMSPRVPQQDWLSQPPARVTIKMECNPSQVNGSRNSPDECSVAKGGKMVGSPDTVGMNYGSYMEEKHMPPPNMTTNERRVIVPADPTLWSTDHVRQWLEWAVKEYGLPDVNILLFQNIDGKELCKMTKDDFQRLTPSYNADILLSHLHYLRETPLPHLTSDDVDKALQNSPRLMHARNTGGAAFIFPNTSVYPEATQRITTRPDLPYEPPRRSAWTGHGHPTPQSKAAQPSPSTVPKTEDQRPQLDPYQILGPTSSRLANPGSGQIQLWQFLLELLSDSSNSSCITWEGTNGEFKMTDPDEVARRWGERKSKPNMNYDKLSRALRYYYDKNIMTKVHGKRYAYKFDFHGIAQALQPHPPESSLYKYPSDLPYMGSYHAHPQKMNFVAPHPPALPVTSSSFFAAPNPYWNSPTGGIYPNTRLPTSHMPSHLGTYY
Outline: as §1

ELF1 = ELF1 (Homo sapiens, UniProt P32519 1-619); conditions: protein: recombinant; tags: N-terminal GST; dsDNA, one strand shown
Outline: as §1

EHF = target: T5, EHF (Homo sapiens, UniProt Q9NZC4 1-300); conditions: protein: recombinant; tags: N-terminal GST; dsDNA, one strand shown
T5 sequence: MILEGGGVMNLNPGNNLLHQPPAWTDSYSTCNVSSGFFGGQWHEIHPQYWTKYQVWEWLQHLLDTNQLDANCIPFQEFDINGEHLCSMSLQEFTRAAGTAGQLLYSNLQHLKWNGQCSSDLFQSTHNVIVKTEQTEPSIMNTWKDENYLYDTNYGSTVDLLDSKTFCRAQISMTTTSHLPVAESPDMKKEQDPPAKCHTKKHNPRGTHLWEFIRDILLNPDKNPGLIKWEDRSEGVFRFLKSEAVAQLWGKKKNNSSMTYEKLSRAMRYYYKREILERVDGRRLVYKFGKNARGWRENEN
Outline: as §1

SPI1 = SPI1 (Homo sapiens, UniProt P17947 1-270); conditions: protein: recombinant; tags: N-terminal GST; dsDNA, one strand shown
Outline: as §1

SPIB = SPIB (Homo sapiens, UniProt Q01892 1-262); conditions: protein: recombinant; tags: N-terminal GST; dsDNA, one strand shown
Outline: as §1

ELK3 = target: T6, ELK3 (Homo sapiens, UniProt P41970 1-407); conditions: protein: recombinant; tags: N-terminal GST; dsDNA, one strand shown
T6 sequence: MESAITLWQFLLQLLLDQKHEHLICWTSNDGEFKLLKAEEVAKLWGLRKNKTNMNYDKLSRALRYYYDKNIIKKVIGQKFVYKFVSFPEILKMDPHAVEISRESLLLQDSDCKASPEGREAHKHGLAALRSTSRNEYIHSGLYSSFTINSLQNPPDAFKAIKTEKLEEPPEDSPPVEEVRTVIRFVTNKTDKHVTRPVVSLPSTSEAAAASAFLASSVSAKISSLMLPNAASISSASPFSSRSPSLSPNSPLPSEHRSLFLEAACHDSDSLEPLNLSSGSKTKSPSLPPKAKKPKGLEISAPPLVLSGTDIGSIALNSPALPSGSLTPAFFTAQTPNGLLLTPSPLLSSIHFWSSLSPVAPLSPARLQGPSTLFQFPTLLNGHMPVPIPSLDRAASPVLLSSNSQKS
Outline: as §1

FEV = target: T7, FEV (Homo sapiens, UniProt Q99581 1-238); conditions: protein: recombinant; tags: N-terminal GST; dsDNA, one strand shown
T7 sequence: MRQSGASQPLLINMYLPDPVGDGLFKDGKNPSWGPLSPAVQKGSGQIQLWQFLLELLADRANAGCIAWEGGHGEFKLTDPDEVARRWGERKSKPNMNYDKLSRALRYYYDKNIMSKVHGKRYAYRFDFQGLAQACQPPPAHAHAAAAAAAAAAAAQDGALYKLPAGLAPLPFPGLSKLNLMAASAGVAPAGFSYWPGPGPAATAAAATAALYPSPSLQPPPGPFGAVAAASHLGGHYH
Outline: as §1

ETV5 = ETV5 (Homo sapiens, UniProt P41161 1-510); conditions: protein: recombinant; tags: N-terminal GST; dsDNA, one strand shown
Outline: as §1

HSF1 = HSF1 (Homo sapiens, UniProt Q00613 1-529); conditions: protein: recombinant; tags: N-terminal GST; chain copies: 3; dsDNA, one strand shown
Outline: as §1

SPIC = target: T8, SPIC (Homo sapiens, UniProt Q8N5J4 1-248); conditions: protein: recombinant; tags: N-terminal GST; dsDNA, one strand shown
T8 sequence: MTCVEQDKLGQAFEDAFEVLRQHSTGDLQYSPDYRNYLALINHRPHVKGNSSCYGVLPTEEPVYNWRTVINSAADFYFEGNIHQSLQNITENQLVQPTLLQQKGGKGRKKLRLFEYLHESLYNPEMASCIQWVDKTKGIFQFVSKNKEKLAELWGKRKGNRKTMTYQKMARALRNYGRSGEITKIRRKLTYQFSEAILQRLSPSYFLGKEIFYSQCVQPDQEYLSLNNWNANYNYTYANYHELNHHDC
Outline: as §1

ELF4 = ELF4 (Homo sapiens, UniProt Q99607 1-663); conditions: protein: recombinant; tags: N-terminal GST; dsDNA, one strand shown
Outline: as §1

ELK4 = target: T9, ELK4 (Homo sapiens, UniProt P28324-2 1-405); conditions: protein: recombinant; tags: N-terminal GST; dsDNA, one strand shown
T9 sequence: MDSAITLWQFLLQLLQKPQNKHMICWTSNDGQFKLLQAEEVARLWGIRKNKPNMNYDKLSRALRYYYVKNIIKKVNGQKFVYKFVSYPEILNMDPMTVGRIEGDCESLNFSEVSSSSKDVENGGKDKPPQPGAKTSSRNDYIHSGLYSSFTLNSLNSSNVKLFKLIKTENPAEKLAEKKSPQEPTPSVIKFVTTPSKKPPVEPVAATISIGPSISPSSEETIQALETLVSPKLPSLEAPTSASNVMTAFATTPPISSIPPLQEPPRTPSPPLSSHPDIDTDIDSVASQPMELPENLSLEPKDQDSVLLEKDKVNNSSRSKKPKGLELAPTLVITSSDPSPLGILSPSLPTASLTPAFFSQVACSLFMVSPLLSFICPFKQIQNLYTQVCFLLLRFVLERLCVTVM
Outline: as §1

ETV2 = target: T10, ETV2 (Homo sapiens, UniProt O00321 1-342); conditions: protein: recombinant; tags: N-terminal GST; dsDNA, one strand shown
T10 sequence: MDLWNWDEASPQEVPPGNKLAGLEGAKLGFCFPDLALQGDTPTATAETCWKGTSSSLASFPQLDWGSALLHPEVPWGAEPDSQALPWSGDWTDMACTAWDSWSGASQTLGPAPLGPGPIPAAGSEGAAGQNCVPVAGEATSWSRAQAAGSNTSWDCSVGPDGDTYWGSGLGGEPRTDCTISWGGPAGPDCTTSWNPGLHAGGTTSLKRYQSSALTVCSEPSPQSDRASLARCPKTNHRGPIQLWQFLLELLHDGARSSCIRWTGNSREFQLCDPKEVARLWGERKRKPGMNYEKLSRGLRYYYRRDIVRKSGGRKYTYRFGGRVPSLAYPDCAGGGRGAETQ
Outline: as §1

CRX = CRX (Homo sapiens, UniProt O43186 1-299); conditions: protein: recombinant; tags: N-terminal GST; dsDNA, one strand shown
Outline: as §1

ETV1 = ETV1 (Homo sapiens, UniProt P50549 1-477); conditions: protein: recombinant; tags: N-terminal GST; dsDNA, one strand shown
Outline: as §1

Chain of SPIB (Q01892 whole entry): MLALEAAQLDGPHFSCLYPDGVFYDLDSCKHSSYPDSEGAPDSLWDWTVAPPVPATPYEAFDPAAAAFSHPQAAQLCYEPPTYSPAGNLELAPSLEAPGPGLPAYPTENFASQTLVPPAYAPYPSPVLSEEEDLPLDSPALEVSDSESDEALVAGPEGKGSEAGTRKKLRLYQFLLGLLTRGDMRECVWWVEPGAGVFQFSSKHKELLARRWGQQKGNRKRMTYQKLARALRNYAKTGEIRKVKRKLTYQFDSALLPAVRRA
Chain of HSF1 (Q00613 whole entry): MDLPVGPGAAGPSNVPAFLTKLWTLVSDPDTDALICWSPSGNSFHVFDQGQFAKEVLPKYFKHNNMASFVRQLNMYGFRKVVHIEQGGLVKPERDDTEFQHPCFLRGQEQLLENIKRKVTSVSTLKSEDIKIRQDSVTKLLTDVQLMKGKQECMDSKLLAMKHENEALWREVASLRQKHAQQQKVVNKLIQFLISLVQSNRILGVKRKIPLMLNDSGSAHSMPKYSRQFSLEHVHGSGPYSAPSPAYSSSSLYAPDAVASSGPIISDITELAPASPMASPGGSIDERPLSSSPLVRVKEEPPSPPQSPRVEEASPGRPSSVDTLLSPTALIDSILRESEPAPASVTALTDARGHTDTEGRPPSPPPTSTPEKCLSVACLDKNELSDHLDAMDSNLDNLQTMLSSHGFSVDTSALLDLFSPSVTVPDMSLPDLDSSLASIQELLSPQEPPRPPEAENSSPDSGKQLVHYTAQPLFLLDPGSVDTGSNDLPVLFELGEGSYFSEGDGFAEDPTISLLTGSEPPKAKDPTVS
Chain of ELF1 (P32519 whole entry): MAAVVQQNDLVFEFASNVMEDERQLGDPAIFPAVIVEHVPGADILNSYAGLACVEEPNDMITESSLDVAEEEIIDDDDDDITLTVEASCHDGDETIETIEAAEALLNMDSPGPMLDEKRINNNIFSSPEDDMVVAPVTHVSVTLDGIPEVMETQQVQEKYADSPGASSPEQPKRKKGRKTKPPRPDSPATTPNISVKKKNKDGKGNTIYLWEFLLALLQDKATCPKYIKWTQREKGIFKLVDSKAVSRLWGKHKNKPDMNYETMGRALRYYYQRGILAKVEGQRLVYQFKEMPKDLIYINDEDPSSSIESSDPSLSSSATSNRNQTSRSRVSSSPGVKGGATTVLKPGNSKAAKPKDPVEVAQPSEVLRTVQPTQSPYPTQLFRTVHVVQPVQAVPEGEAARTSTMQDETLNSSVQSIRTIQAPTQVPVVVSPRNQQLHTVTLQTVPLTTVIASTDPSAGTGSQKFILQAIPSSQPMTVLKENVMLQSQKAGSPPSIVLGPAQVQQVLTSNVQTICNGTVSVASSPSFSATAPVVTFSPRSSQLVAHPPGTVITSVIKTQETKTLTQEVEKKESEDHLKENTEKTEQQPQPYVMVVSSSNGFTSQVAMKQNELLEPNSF
Chain of CRX (O43186 whole entry): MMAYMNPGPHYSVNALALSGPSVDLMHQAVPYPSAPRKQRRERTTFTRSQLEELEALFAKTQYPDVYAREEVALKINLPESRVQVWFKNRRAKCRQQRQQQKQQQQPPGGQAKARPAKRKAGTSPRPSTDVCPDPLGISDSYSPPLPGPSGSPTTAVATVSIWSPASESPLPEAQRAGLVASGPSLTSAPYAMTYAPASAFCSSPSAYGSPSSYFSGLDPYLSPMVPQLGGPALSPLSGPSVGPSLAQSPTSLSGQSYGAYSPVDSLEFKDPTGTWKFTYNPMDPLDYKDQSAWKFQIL
Chain of ELF4 (Q99607 whole entry): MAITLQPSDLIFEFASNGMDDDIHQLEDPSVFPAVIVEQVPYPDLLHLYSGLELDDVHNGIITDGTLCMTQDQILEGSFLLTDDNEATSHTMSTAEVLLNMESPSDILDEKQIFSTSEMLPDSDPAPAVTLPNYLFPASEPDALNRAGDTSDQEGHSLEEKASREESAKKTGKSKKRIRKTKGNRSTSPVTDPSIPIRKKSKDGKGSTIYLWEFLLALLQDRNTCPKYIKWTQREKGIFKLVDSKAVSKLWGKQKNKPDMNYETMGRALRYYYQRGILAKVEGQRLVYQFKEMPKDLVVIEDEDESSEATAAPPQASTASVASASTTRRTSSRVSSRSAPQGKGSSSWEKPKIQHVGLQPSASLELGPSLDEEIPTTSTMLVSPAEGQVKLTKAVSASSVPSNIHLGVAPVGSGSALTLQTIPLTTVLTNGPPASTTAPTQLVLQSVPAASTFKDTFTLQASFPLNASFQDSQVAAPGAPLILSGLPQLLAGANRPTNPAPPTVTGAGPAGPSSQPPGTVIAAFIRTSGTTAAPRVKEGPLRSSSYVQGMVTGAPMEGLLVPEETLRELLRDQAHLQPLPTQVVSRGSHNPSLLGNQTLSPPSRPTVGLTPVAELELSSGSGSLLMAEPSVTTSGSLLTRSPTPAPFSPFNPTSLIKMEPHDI
Chain of ETV1 (P50549 whole entry): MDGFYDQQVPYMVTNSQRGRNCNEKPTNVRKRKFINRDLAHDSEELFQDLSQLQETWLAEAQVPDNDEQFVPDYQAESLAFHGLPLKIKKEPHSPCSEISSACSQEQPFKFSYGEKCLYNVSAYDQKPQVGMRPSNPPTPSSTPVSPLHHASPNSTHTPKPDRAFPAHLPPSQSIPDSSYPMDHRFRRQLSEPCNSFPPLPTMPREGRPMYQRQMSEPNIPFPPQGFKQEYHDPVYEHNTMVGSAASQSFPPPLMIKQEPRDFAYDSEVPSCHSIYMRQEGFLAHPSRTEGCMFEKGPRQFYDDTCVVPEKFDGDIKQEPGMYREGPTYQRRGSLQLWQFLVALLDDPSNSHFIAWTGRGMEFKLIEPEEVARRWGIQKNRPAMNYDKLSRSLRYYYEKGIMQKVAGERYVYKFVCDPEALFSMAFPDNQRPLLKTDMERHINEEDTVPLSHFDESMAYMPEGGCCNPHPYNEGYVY
Chain of ETV5 (P41161 whole entry): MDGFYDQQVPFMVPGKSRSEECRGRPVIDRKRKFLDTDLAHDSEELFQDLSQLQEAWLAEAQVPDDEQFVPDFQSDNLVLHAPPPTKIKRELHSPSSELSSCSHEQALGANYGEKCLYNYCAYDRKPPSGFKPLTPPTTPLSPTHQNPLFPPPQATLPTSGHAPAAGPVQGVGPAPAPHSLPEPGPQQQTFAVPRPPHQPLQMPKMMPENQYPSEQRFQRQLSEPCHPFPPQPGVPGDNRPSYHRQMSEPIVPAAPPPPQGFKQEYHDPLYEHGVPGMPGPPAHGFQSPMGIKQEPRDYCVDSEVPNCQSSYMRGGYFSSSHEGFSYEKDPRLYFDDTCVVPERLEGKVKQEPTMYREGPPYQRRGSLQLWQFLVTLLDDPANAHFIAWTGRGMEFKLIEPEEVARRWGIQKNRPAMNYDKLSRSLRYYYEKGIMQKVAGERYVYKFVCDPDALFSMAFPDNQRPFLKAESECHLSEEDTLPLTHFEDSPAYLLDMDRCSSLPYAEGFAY

Row | Sequence | binding signal (FLI1) | binding signal (ELK1) | binding signal (GABPA) | binding signal (ERG) | binding signal (ELF1) | binding signal (EHF) | binding signal (SPI1) | binding signal (SPIB) | binding signal (ELK3) | binding signal (FEV) | binding signal (ETV5) | binding signal (HSF1) | binding signal (SPIC) | binding signal (ELF4) | binding signal (ELK4) | binding signal (ETV2) | binding signal (CRX) | binding signal (ETV1)
1 | TCTGTA | 1.23 fold enrichment (6-mer frequency, TF over GST control) | 1.19 fold enrichment (6-mer frequency, TF over GST control) | 1.2 fold enrichment (6-mer frequency, TF over GST control) | 1.11 fold enrichment (6-mer frequency, TF over GST control) | 1.18 fold enrichment (6-mer frequency, TF over GST control) | 1.15 fold enrichment (6-mer frequency, TF over GST control) | 1.16 fold enrichment (6-mer frequency, TF over GST control) | 1.19 fold enrichment (6-mer frequency, TF over GST control) | 1.2 fold enrichment (6-mer frequency, TF over GST control) | 1.24 fold enrichment (6-mer frequency, TF over GST control) | 1.19 fold enrichment (6-mer frequency, TF over GST control) | 1.31 fold enrichment (6-mer frequency, TF over GST control) | 1.39 fold enrichment (6-mer frequency, TF over GST control) | 1.18 fold enrichment (6-mer frequency, TF over GST control) | 1.3 fold enrichment (6-mer frequency, TF over GST control) | 1.28 fold enrichment (6-mer frequency, TF over GST control) | 1.34 fold enrichment (6-mer frequency, TF over GST control) | 1.28 fold enrichment (6-mer frequency, TF over GST control)
2 | GATGAA | 1.23 fold enrichment (6-mer frequency, TF over GST control) | 1.26 fold enrichment (6-mer frequency, TF over GST control) | 1.2 fold enrichment (6-mer frequency, TF over GST control) | 1.17 fold enrichment (6-mer frequency, TF over GST control) | 1.18 fold enrichment (6-mer frequency, TF over GST control) | 1.15 fold enrichment (6-mer frequency, TF over GST control) | 1.1 fold enrichment (6-mer frequency, TF over GST control) | 1.24 fold enrichment (6-mer frequency, TF over GST control) | 1.11 fold enrichment (6-mer frequency, TF over GST control) | 1.13 fold enrichment (6-mer frequency, TF over GST control) | 1.13 fold enrichment (6-mer frequency, TF over GST control) | 1.21 fold enrichment (6-mer frequency, TF over GST control) | 1.11 fold enrichment (6-mer frequency, TF over GST control) | 1.2 fold enrichment (6-mer frequency, TF over GST control) | 1.21 fold enrichment (6-mer frequency, TF over GST control) | 1.13 fold enrichment (6-mer frequency, TF over GST control) | 1.22 fold enrichment (6-mer frequency, TF over GST control) | 1.27 fold enrichment (6-mer frequency, TF over GST control)
